In the supplement of paper PMC6089552:
The campaign covered roughly 3,200 compounds. About 300 (9.4%) showed activity. The full list was thinned out, with actives kept by preference.

Test system: A673/TR/shEF
Experiment: cell viability (LOESS-normalised, relative to median of negative controls) (log2 ratio); higher = more viable cells (less compound effect), active = hit call of the paper (over 3 MAD below the median)
Conditions: treatment time: 72 h
How it was run: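 A673/TR/shEF Ewing sarcoma cells were plated at 1,500 per well in 384-well plates and cultured with or without doxycycline, added 24 h before compounds, to induce EWS-FLI1 shRNA knockdown. Library compounds at two or more concentrations, alongside DMSO controls, were applied for three days. Cell viability was measured by CellTiter-Glo luminescence on an Envision reader. Readings were LOESS-corrected per plate, divided by the median of negative controls and log2-transformed, and hits were wells lying at least three median absolute deviations from the median of all screened wells.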

[1] = 0.25 µM, library screen: screen1, EWS-FLI1 expression: high (no doxycycline)
[2] = 0.25 µM, library screen: screen1, EWS-FLI1 expression: low (doxycycline-induced shRNA knockdown)
[3] = 2.5 µM, library screen: screen1, EWS-FLI1 expression: high (no doxycycline)
[4] = 2.5 µM, library screen: screen1, EWS-FLI1 expression: low (doxycycline-induced shRNA knockdown)
[5] = 0.103 µM, library screen: screen3, EWS-FLI1 expression: high (no doxycycline)
[6] = 0.103 µM, library screen: screen3, EWS-FLI1 expression: low (doxycycline-induced shRNA knockdown)
[7] = 0.308 µM, library screen: screen3, EWS-FLI1 expression: high (no doxycycline)
[8] = 0.308 µM, library screen: screen3, EWS-FLI1 expression: low (doxycycline-induced shRNA knockdown)
[9] = 0.926 µM, library screen: screen3, EWS-FLI1 expression: high (no doxycycline)
[10] = 0.926 µM, library screen: screen3, EWS-FLI1 expression: low (doxycycline-induced shRNA knockdown)
[11] = 2.8 µM, library screen: screen3, EWS-FLI1 expression: high (no doxycycline)
[12] = 2.8 µM, library screen: screen3, EWS-FLI1 expression: low (doxycycline-induced shRNA knockdown)
[13] = 8.3 µM, library screen: screen3, EWS-FLI1 expression: high (no doxycycline)
[14] = 8.3 µM, library screen: screen3, EWS-FLI1 expression: low (doxycycline-induced shRNA knockdown)
[15] = 25 µM, library screen: screen3, EWS-FLI1 expression: high (no doxycycline)
[16] = 25 µM, library screen: screen3, EWS-FLI1 expression: low (doxycycline-induced shRNA knockdown)

Measured: cell viability (log2)

CC1(C)C(=O)CC[C@@]2(C)C1C[C@@H](O)[C@@]1(C)C3=CC(=O)O[C@@H](c4ccoc4)[C@]3(C)CCC21 (some centres undefined)
inactive: [1] 0.0874 | [2] 0.0583 | [3] 0.0284 | [4] 0.0454

COc1cc2c(cc1O)C(Cc1ccc(O)cc1)N(C)CC2 (centres undefined)
inactive: [1] 0.127 | [2] 0.111 | [3] 0.067 | [4] 0.114

O=C(O[C@@H]1Cc2c(O)cc(O)cc2O[C@@H]1c1cc(O)c(O)c(O)c1-c1c([C@H]2Oc3cc(O)cc(O)c3C[C@H]2O)cc(O)c(O)c1O)c1cc(O)c(O)c(O)c1
inactive: [1] 0.0332 | [2] 0.0641 | [3] 0.0977 | [4] -0.0327

COc1ncc(-c2ccc3nccc(-c4ccnnc4)c3c2)cc1NS(=O)(=O)c1ccc(F)cc1F
active: [5] -0.686 | [6] -0.505 | [7] -1.07 | [8] -0.722 | [9] -1.88 | [10] -1.31 | [11] -2.85 | [12] -2.24 | [13] -3.29 | [14] -2.78 | [15] -3.83 | [16] -3.59

CC(=O)Nc1ccc2c(c1)C1C=CCC1C(c1ccc(Cl)cc1Cl)N2 (centres undefined)
inactive: [1] 0.141 | [2] 0.199 | [3] 0.113 | [4] 0.349

CCOC(=O)c1c(C)cc(O)c(C)c1O
inactive: [1] 0.117 | [2] 0.0649 | [3] 0.0865 | [4] 0.119

CS(=O)(=O)c1ccc2nc(NC(=O)c3cccc(Cl)c3)sc2c1
inactive: [2] 0.0657 | [3] 0.0503 | [4] 0.0275
active: [1] -0.0938

CS(=O)(=O)c1ccc(C(=O)Nc2ccc(Cl)c(-c3ccccn3)c2)c(Cl)c1
inactive: [5] 0.0228 | [6] 0.046 | [7] 0.0359 | [8] 0.0158 | [9] 0.0316 | [10] 0.0515 | [11] 0.0335 | [12] 0.0126 | [13] 0.0254 | [14] 0.0522 | [15] 0.025 | [16] 0.0484

COC(=O)C[C@H]1C(C)(C)C(=O)[C@@H]2C[C@@]3(O)C4=CC(=O)O[C@@H](c5ccoc5)[C@]4(C)CCC3[C@@]1(C)C2=O (some centres undefined)
inactive: [1] 0.0813 | [2] 0.00839 | [3] 0.172 | [4] 0.118

COc1ccccc1C1NC(=S)NC(C)=C1C(=O)Nc1ccccc1Cl (centres undefined)
inactive: [1] 0.153 | [2] 0.0944 | [3] 0.107 | [4] 0.0425

Cc1cc(=O)c2c(O)cc(O)c(C)c2o1
inactive: [1] 0.111 | [2] 0.0695 | [3] 0.0905 | [4] 0.0937

COc1ccc(-c2nc3ccc(C4=NNC(=O)CC4C)cc3[nH]2)cc1 (centres undefined)
inactive: [5] -0.0122 | [6] 0.0487 | [7] -0.0245 | [8] -0.0302 | [9] -0.00296 | [10] -0.0241 | [11] 0.0147 | [12] -0.00868 | [13] -0.0247 | [14] 0.0168 | [15] -0.172 | [16] -0.00571

O=C(/C=C/c1cccc(S(=O)(=O)Nc2ccccc2)c1)NO
inactive: [5] 0.0161 | [6] 0.0578 | [7] 0.00773 | [8] 0.0247 | [9] -0.074 | [10] -0.000337
active: [11] -0.399 | [12] -0.113 | [13] -1.47 | [14] -0.52 | [15] -4.33 | [16] -2.11

O=C(/C=C/c1ccccc1)c1c(O)cc(O)cc1O
inactive: [1] 0.0431 | [2] 0.0419 | [3] 0.0216 | [4] -0.0857

O=C(C=Cc1ccccc1)c1ccccc1O
inactive: [1] 0.0713 | [2] 0.0789 | [3] 0.0334 | [4] 0.11

O=S(=O)(c1ccc(Br)c2ccccc12)n1ccnc1
inactive: [1] 0.091 | [2] 0.0921 | [3] 0.103 | [4] 0.117

Cc1ccc(NC(=O)c2ccc(OC3CSC3)cc2)cc1
inactive: [1] -0.0477 | [2] -0.0107 | [3] 0.0585 | [4] 0.076

CCOc1cc(C(=O)Nc2ccc([N+](=O)[O-])cc2)cc(OCC)c1OCC
inactive: [1] 0.054 | [2] 0.0461 | [3] 0.0696 | [4] -0.156

COCc1cc(C)nc(SCC(=O)NC(C)(C)C)c1C#N
inactive: [1] 0.122 | [2] 0.0633 | [3] 0.0645 | [4] -0.0386

O=C1N(c2ccccc2)c2ccccc2C1(Cc1ccncc1)Cc1ccncc1
inactive: 0.25 µM, library screen: screen2, EWS-FLI1 expression: high (no doxycycline) 0.0704 | 0.25 µM, library screen: screen2, EWS-FLI1 expression: low (doxycycline-induced shRNA knockdown) 0.0498 | 2.5 µM, library screen: screen2, EWS-FLI1 expression: low (doxycycline-induced shRNA knockdown) 0.0762
active: 2.5 µM, library screen: screen2, EWS-FLI1 expression: high (no doxycycline) -0.0773

NC(=O)NCC(N)C(=O)O (centres undefined)
inactive: [1] -0.0311 | [2] 0.00393 | [3] 0.0385 | [4] 0.0656

O=C(O)/C=C(/CC(=O)O)C(=O)O
inactive: [1] 0.0822 | [2] 0.00778 | [3] 0.03 | [4] 0.0214

O=C1C=C(O)c2ccccc2C1=O
inactive: [1] 0.0525 | [2] -0.00535 | [3] 0.0828 | [4] 0.181
